Experimental data from ChEMBL document CHEMBL1201862, “PubChem BioAssay data set” (2004).
“And” between values parts separate entries of the source, which are not always exact repeats. Equal entries are not always repeated.

test: A High Throughput Confirmatory Assay used to Identify Novel Compounds that Inhibit Mycobacterium Tuberculosis in the absence of Glycerol using Purified and Synthesized Compounds (8).; type: functional; call rule not given here

Q: With `CC1CC(C)CN(C(=O)c2ccc(CNc3c(N4CCCC4)c(=O)c3=O)cc2)C1` (stereo unspecified) as the molecule, how does the IC90 read?
A: > 100 µM (active)

Q: Which IC90 does the source give for `O=C(NCCc1ccc(Cl)cc1)c1ccc(CNc2c(N3CCOCC3)c(=O)c2=O)cc1` here?
A: > 100 µM (active)

Q: With `O=C(C1CCC(CNc2c(N3CCCCC3)c(=O)c2=O)CC1)N1CCCCC1` (stereo unspecified) as the molecule, how does the IC90 read?
A: > 83.3 µM (active)

Q: For `O=C(c1ccc(CNc2c(N3CCCC3)c(=O)c2=O)cc1)N1CCN(c2ccccc2)CC1`, which IC90 is on record?
A: > 100 µM (active)

Q: Which IC90 does the source give for `O=C(c1ccc(CNc2c(N3CCCC3)c(=O)c2=O)cc1)N1CC=C(c2ccccc2)CC1` here?
A: > 100 µM (active) and > 47.2 µM (active)

Q: Which IC90 does the source give for `CC1CCCN(C(=O)C2CCC(CNc3c(N4CCCCC4)c(=O)c3=O)CC2)C1` (stereo unspecified) here?
A: > 100 µM (active)
